Drawing on PubChem BioAssay (Tox21), this text covers Potency for 17 molecules.

Calls of active or inactive are those of the source. A call without a number means that no potency is given here. Calls come from the whole dose curve; as a rule, active = well fitted activation curve with a large enough effect in the repeat runs; inconclusive = weak or mixed curves; inactive = flat fitted curve, though single readings scatter.
Potency is the fitted concentration of half-maximal effect.

Sequence of KiSS-1 receptor (Homo sapiens) (Q969F8 whole entry, looked up): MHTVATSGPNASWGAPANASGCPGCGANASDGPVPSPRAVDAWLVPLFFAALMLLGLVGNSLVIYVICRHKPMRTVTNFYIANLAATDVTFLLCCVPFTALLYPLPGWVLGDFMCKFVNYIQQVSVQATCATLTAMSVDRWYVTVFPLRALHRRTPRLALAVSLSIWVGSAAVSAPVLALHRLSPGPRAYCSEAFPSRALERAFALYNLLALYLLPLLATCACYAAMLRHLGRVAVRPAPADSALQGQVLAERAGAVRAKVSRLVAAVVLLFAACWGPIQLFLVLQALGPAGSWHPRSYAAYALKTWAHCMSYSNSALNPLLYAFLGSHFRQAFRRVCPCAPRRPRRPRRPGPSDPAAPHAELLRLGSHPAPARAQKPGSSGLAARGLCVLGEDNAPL

This experiment has as its target KiSS-1 receptor (Homo sapiens) (UniProt Q969F8). Put plainly: Human kisspeptin (KISS1R) small molecule agonists, calcium flux assay in KISS1R-HEK293 cells (AID 1920064). Conditions: KISS1R-HEK293, calcium flux fluorescence, agonist; series mostly up to 76.8 µM. In a few lines: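 Kinetic calcium assay, 1 s sampling over 3 min at Ex/Em 480/540, in HEK293 cells engineered with human KISS1R; compounds delivered in DMSO after 1 h dye loading.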
(In general: Calcium assays in cells follow changes in intracellular calcium, usually with a dye or a luminescent sensor.)
With `CNC(=O)O/N=C(\C)C(C)S(C)(=O)=O` (configuration not stated), the Potency result was “inactive”.

As for `CCOC(=O)c1cn2nc(OP(=S)(OCC)OCC)cc2nc1C`, the Potency entry was “inactive”.

Regarding `CC(C)(c1ccc(O)c(-c2ccccc2)c1)c1ccc(O)c(-c2ccccc2)c1`, the Potency result is “inactive”.

On to `CCC1(c2ccccc2)C(=O)N(COC)C(=O)N(COC)C1=O`, for which the Potency entry is “inactive”.

As for `CCS(=O)(=O)CCSP(=O)(OC)OC`, the Potency entry was “inactive”.

On to `c1cc[n+]2c(c1)-c1cccc[n+]1CC2`, for which the Potency result is “inactive”.

With `O=C(Nc1ccccc1-c1ccc(Cl)cc1)c1cccnc1Cl`, the Potency result is “inactive”.

In the case of `O=C(NC(O)C(Cl)(Cl)Cl)NC(O)C(Cl)(Cl)Cl` (configuration not stated), the Potency entry is “inactive”.

For `CNC(=O)Oc1cccc(N=CN(C)C)c1`, the Potency entry is “inactive”.

In the case of `ClCc1ccccc1Cl`, the Potency result is “inactive”.

As to `CCOP(=S)(OCC)Oc1nc(Cl)n(C(C)C)n1`, the Potency entry was “inactive”.

For the molecule `CCOP(=S)(OCC)Oc1ccc(Cl)cc1Cl`, the Potency entry is “inactive”.

Regarding `CC(C)O.CC(C)O.OCCN(CCO)CCO.OCCN(CCO)CCO.[Ti]`, the Potency entry was “inactive”.

In the case of `CN(C)S(=O)(=O)N(SC(F)(Cl)Cl)c1ccccc1`, the Potency was 54.9 µM (active).

As to `CNC(=O)O/N=C(/CSC)C(C)(C)C`, the Potency entry was “inactive”.

As for `C/C=C/C=O`, the Potency result was “inactive”.

On to `CNC(=O)Oc1ccccc1C(C)C`, for which the Potency entry is “inactive”.
